From PubChem BioAssay (NCI)
Values joined by “and” are separate entries in the source; they are usually repeats but may differ in a detail not shown here. Equal entries are not always repeated. The panel holds about 83,000 compounds, 20% with a hit somewhere; the sample as a whole holds those more often.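 Single-concentration screen, 48 h exposure, 96-well plates. Endpoint: percent growth. Below 10 = active.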 Active and inactive are the calls of the source.

Columns and labels:
Test in all cases: NCI-60 one-dose screen, 48 h (100 = growth as untreated, 0 = no growth, -100 = all killed)
NCI-H226 lung = details: 10 µM
NCI-H322M lung = details: 10 µM
HOP-62 NSCLC = details: 10 µM
NCI-H522 lung = details: 10 µM
A549/ATCC NSCLC = details: 10 µM
COLO 205 colon = details: 10 µM
DU-145 prostate = details: 10 µM
K-562 leukemia = details: 10 µM
SF-539 CNS = details: 10 µM
M14 melanoma = details: 10 µM
HCT-15 colon = details: 10 µM
HT29 colon = details: 10 µM
SNB-75 CNS = details: 10 µM
U251 CNS = details: 10 µM
PC-3 prostate = details: 10 µM
LOX IMVI melanoma = details: 10 µM
MOLT-4 leukemia = details: 10 µM
RPMI-8226 leukemia = details: 10 µM
SK-OV-3 ovarian = details: 10 µM
MDA-MB-468 breast = details: 10 µM unless noted

Measured: growth

CC1[C@H]2[C@H](C[C@H]3[C@@H]4CC=C5c6sc(Nc7cccc(Cl)n7)nc6CC[C@]5(C)[C@H]4CC[C@@]32C)O[C@]12CC[C@@H](C)CO2 (stereo partly specified)
inactive: NCI-H226 lung 81.5% | NCI-H322M lung 102% | HOP-62 NSCLC 116% | NCI-H522 lung 65.8% | A549/ATCC NSCLC 96.1% | COLO 205 colon 70.2% | DU-145 prostate 99.1% | K-562 leukemia 54.5% | SF-539 CNS 110% | M14 melanoma 77.4% | HCT-15 colon 73.9% | HT29 colon 100% | SNB-75 CNS 127% | U251 CNS 92.2% | PC-3 prostate 48% | LOX IMVI melanoma 79.6% | MOLT-4 leukemia 79.8% | RPMI-8226 leukemia 56.5% | SK-OV-3 ovarian 108% | MDA-MB-468 breast 93.6%

Cc1ccc2c(c1)C(=O)/C(=C/c1ccc([N+](=O)[O-])cc1)S2
inactive: NCI-H226 lung 52.2% | NCI-H322M lung 105% | HOP-62 NSCLC 92% | NCI-H522 lung 82.5% | A549/ATCC NSCLC 99.6% | COLO 205 colon 103% | DU-145 prostate 104% | K-562 leukemia 69.9% | SF-539 CNS 96.6% | M14 melanoma 97.3% | HCT-15 colon 96.2% | HT29 colon 79.1% | SNB-75 CNS 81.3% | U251 CNS 77.8% | PC-3 prostate 94.5% | LOX IMVI melanoma 105% | MOLT-4 leukemia 107% | RPMI-8226 leukemia 65.2% | SK-OV-3 ovarian 87.4% | MDA-MB-468 breast 84%

CCOC(=O)c1ccc(NC(=O)CSC(CC(=O)c2sc(Nc3ccccn3)nc2C)c2ccccc2F)cc1 (stereo unspecified)
active: NCI-H226 lung 4.65% | HOP-62 NSCLC 3.54% | NCI-H522 lung -22.7% | A549/ATCC NSCLC 1.12% | COLO 205 colon -34.1% | DU-145 prostate 1.39% | K-562 leukemia 5.79% | SF-539 CNS -27.3% | M14 melanoma 0.872% | HCT-15 colon -42% | HT29 colon -28.3% | SNB-75 CNS -3.07% | U251 CNS -70.4% | PC-3 prostate 0.809% | LOX IMVI melanoma -76.8% | RPMI-8226 leukemia -14.2% | SK-OV-3 ovarian 5.92% | MDA-MB-468 breast 3.8%
inactive: NCI-H322M lung 17.5% | MOLT-4 leukemia 11.5%

COc1cc(/C(C#N)=C/c2nc3c(N4CCOCC4)nc(Cl)nc3n2C)cc(OC)c1OC
inactive: MDA-MB-468 breast 15%

FC(F)(F)c1cc(N2CCCCC2)nc(NCCCNc2ccnc3cc(Cl)ccc23)n1
active: MDA-MB-468 breast 1.13%

Cc1cccc2sc(/N=C(\N)C(Br)Br)nc12
active: MDA-MB-468 breast -33.6%

CCN(CC)CC(=O)N(CC)c1ccc(C)c(Cl)c1
inactive: MDA-MB-468 breast 95.6%

COc1ccc2nc3cc(Cl)ccc3c(NCCCNC(C)=O)c2c1
inactive: MDA-MB-468 breast 39.5%

Cc1cc(Cc2cc(C)c(N)cc2N)c(N)cc1N
inactive: MDA-MB-468 breast 95.4%

O=C(Cn1cc(CN2C(=O)c3ccccc3S2(=O)=O)nn1)Nc1nc2ccccc2s1
inactive: MDA-MB-468 breast 130%

O=C(CNc1nnc(-c2ccc(Cl)cc2)o1)Nc1ccc(-c2nc3ccccc3s2)cc1
active: MDA-MB-468 breast -10.2%

Cn1cc(-c2nonc2-c2c[nH]c3ccccc23)c2cccnc21
active: MDA-MB-468 breast -12.9%

CC1(C)OC(=O)C(c2ccsc2)C(=O)O1
inactive: MDA-MB-468 breast 114%

COc1ccc(OC)c(/C=C2\CCc3ccccc3C2=O)c1
active: MDA-MB-468 breast -5.15%

N#Cc1ccc(NC(=O)Nc2ccc(Oc3ccc(NC(=O)Nc4ccc(C#N)cc4)cc3)cc2)cc1
inactive: MDA-MB-468 breast 26%

O=C1/C(=C/c2ccc(Cl)cc2)CN(C(=O)C(Cl)Cl)C/C1=C\c1ccc(Cl)cc1
active: MDA-MB-468 breast -59.7%

CC[C@H](C)[C@H](NC(=O)[C@@H](N)CCC(N)=O)C(=O)N[C@@H](Cc1ccc(O)cc1)C(=O)N[C@@H](CCCCN)C(=O)N[C@@H](CCCCN)C(=O)N[C@@H](Cc1ccc(O)cc1)C(=O)N[C@@H](CCCNC(=N)N)C(=O)N[C@H](C(=O)N[C@@H](Cc1c[nH]c2ccccc12)C(=O)N[C@@H](Cc1ccc(O)cc1)C(=O)N[C@@H](CCCNC(=N)N)C(=O)N[C@@H](CCCCN)C(=O)N[C@@H](C)C(=O)N[C@@H](Cc1c[nH]c2ccccc12)C(=O)N[C@@H](CCCCN)C(=O)N[C@H](C(=O)N[C@@H](CC(C)C)C(=O)NCC(=O)N[C@@H](CCCCN)C(=O)N[C@H](C(N)=O)C(C)C)C(C)C)[C@@H](C)O
inactive: MDA-MB-468 breast 44.6%

COc1cc2nc(N3CCN(C(=O)C4COc5ccccc5O4)CC3)nc(N)c2cc1OC (stereo unspecified)
inactive: MDA-MB-468 breast 78.2% and 104%

Cc1ccc(/C=N/Nc2nc(Nc3ccccc3)nc(Nc3ccc(S(N)(=O)=O)cc3)n2)cc1
inactive: MDA-MB-468 breast 65%
